Source: PubChem BioAssay (several laboratories)
A selection: hits, their analogues and other compounds. The true share with any hit is near 2.3%.
GLD-1 RNA inh – GLD-1/TGE RNA complex disruptors, primary screen, biochemical, fluorescence polarization; 320,000 tested, 0.44% active; AID 2280, 2010; purified GLD-1 + fluorescein TGE RNA; inhibition, % at 5.96 µM;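 active = percent inhibition above a per-plate cutoff, the plate mean of test compounds plus 3 SD, cut at about 30% in these data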;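 also: 0% = DMSO wells with GLD-1 and probe and 100% = wells lacking GLD-1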
Target sequence (Q17339 whole entry, looked up): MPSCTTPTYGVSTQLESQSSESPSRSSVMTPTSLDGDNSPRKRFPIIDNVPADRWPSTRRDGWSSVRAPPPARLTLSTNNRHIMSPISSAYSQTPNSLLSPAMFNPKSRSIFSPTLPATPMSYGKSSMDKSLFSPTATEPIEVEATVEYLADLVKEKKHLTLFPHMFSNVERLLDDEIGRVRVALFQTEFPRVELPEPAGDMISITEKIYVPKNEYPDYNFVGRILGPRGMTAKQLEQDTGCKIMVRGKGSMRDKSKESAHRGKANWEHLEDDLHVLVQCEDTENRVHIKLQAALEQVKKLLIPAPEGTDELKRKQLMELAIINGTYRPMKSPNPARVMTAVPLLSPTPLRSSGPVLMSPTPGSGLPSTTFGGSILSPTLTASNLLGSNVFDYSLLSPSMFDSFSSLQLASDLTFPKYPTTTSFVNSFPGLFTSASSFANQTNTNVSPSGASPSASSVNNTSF
MCL1 BIM primary – inhibitors of MCL1 binding to BIM-BH3, primary screen, biochemical, fluorescence polarization. Induced myeloid leukemia cell differentiation protein Mcl-1 (Homo sapiens), Q07820. GST-MCL1 / FITC-Bim-BH3 fluorescence polarization. inhibition, % at 10.9 µM. 320,000 tested, 0.68% active. AID 2057, 2009;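 active = inhibition above the mean inhibition of all tested compounds plus 3 SD, set per campaign, cut at about 40% in these data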;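 also: 0% = DMSO wells and 100% = unlabeled Bim-BH3 peptide control; higher means more loss of mP so more displacement of Bim peptide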
Mcl1-Noxa inh – Mcl-1/Noxa binding inhibitors, primary screen, biochemical, TR-FRET, 1536-well; Induced myeloid leukemia cell differentiation protein Mcl-1 (Homo sapiens), Q07820; TR-FRET Mcl-1/Noxa peptide binding, 2 h; inhibition, % at 21.7 µM; 220,000 tested, 1.5% active;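 active = compounds that cut the protein-peptide binding signal by more than 50% relative to plate controls in a single-dose test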;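 also: His-tagged Mcl-1 with rhodamine Noxa BH3 peptide and terbium anti-His antibody; 0% = Mcl-1 plus Noxa peptide wells and 100% = peptide-only wells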
Mcl1 Bid PPI – Mcl-1/Bid binding inhibitors, primary screen, biochemical, TR-FRET, 1536-well | TR-FRET Mcl-1/Bid-Dy647 peptide binding | inhibition, % at 21.7 µM | 220,000 tested, 0.97% active | AID 1021, 2008;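 active = compounds that cut the binding signal by more than half at the single screening dose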;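 also: His-tagged Mcl-1 with europium anti-His antibody binding Bid BH3 peptide; 0% = Mcl-1 plus peptide wells and 100% = peptide-only wells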
Mcl-1 Bim block – inhibitors of Bim peptide binding to Mcl-1, primary screen, biochemical, bead-based flow cytometry, multiplex; Bim peptide-Mcl-1 binding; inhibition, % at 10 µM; 190,000 tested, 0.1% active; in the data active = inhibition above about 40%;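 also: 0% = no compound tracer wells and 100% = peptide blocker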
BCLXL inh – inhibitors of human Bcl-xL, primary screen, biochemical, fluorescence polarization, HTS; inhibition, % at 10.9 µM; AID 2129, 2009; GST-Bcl-xL / FITC-Bim BH3 peptide fluorescence polarization; Bcl-2-like protein 1 (Homo sapiens), Q07817; 320,000 tested, 0.7% active;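 active = inhibition above the mean of all tested compounds plus 3 SD, cutoff set per campaign, cut at about 30% in these data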;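 also: 0% = DMSO wells and 100% = unlabeled Bim-BH3 peptide competitor; inhibitors lower millipolarization by displacing the labeled peptide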
Target sequence (Q07817 whole entry, looked up): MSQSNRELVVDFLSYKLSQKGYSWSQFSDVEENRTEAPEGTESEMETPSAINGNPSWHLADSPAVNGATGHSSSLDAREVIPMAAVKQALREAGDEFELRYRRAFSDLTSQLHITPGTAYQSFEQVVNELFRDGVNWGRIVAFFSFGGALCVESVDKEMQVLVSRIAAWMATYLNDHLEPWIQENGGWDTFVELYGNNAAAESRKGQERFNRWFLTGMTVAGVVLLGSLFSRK
An asterisk follows results filed as active; ! = not confirmed by another sample.

COc1ccc(S(=O)(=O)N2CCCOC2CNC(=O)C(=O)NCCc2ccco2)cc1 (stereo unspecified) was read as GLD-1 RNA inh -1.8, MCL1 BIM primary -3.2 and BCLXL inh 1.2.
`COc1cc(/C=C(/C#N)c2nc(-c3cc4ccccc4oc3=O)cs2)cc([N+](=O)[O-])c1O` gave Mcl1-Noxa inh 97.8* and Mcl1 Bid PPI 96.6*.
Cn1nc(C(=O)OCC(=O)Nc2ccccc2[N+](=O)[O-])c2ccccc2c1=O was read as GLD-1 RNA inh -3.1, MCL1 BIM primary -8.4 and BCLXL inh -5.4.
Screening Cc1ccc(/C=C2\SC(=S)N(Cc3ccccc3)C2=O)o1 returned GLD-1 RNA inh -4.6, MCL1 BIM primary 16.4, Mcl1-Noxa inh 90.3*, Mcl1 Bid PPI -29.0, Mcl-1 Bim block 6.0 and BCLXL inh 2.1.
Screening Cc1ccc(-c2nc(NCc3ccco3)c3ccccc3n2)cc1 returned GLD-1 RNA inh -0.5, MCL1 BIM primary 6.0, Mcl1-Noxa inh 17.1, Mcl1 Bid PPI -18.3, Mcl-1 Bim block 0.0 and BCLXL inh 2.3.
Cc1nc2ccc(NC(=O)c3cc([N+](=O)[O-])cc([N+](=O)[O-])c3Cl)cc2s1 was read as GLD-1 RNA inh 6.8, MCL1 BIM primary 10.0, Mcl1-Noxa inh 96.3*, Mcl1 Bid PPI 21.8, Mcl-1 Bim block -13.0 and BCLXL inh 7.5.
Cc1nc(SCC(=O)N2CCOCC2)c2c(=O)n(C)c(=O)n(CC(C)C)c2n1 was read as GLD-1 RNA inh -6.8.
For Cc1cc(O)c(-c2cc(C(=O)Nc3sc4c(c3C(=O)NCc3ccco3)CCC4)[nH]n2)cc1C the results were GLD-1 RNA inh -3.1, MCL1 BIM primary 1.1, Mcl1-Noxa inh 70.5*, Mcl1 Bid PPI -47.2 and BCLXL inh -1.2.
Screening Cc1cccc(Nc2cc(C)c3c(O)cccc3n2)c1C returned GLD-1 RNA inh 3.6, MCL1 BIM primary 0.5, Mcl1-Noxa inh 53.3*, Mcl1 Bid PPI -5.1, Mcl-1 Bim block 0.0 and BCLXL inh 2.6.
`Oc1c(Cl)cc(Cl)cc1/C=C/c1ccc2cccc(O)c2n1` gave GLD-1 RNA inh -54.9, MCL1 BIM primary -4.0, Mcl1-Noxa inh 81.5*, Mcl1 Bid PPI -56.3, Mcl-1 Bim block 2.0 and BCLXL inh 4.2.
Screening O=C(NCCC1CCCCN1S(=O)(=O)c1ccc(F)cc1)C(=O)NCc1cccnc1 (stereo unspecified) returned GLD-1 RNA inh -1.5, MCL1 BIM primary 2.2 and BCLXL inh 2.9.
For Cc1cccc(NC(=O)c2cccs2)n1 the results were GLD-1 RNA inh 2.5, MCL1 BIM primary 4.2, Mcl1-Noxa inh 78.3*, Mcl1 Bid PPI -4.8, Mcl-1 Bim block 5.0 and BCLXL inh 4.6.
Screening CCOC(=O)CC1=CSC2=NS(=O)(=O)CCN12 returned GLD-1 RNA inh 1.4, MCL1 BIM primary 11.4, Mcl1-Noxa inh 74.4*, Mcl1 Bid PPI -2.9, Mcl-1 Bim block -4.0 and BCLXL inh 6.4.
For Nc1nc2c(nc(SCc3ccccc3Br)n2C2OC(CO)C(O)C2O)c(=O)[nH]1 (stereo unspecified) the results were GLD-1 RNA inh 0.3, MCL1 BIM primary 2.9, Mcl1-Noxa inh 17.2, Mcl1 Bid PPI -4.5, Mcl-1 Bim block 0.0 and BCLXL inh 2.5.
`CCn1cc(C(=O)Nc2ccc(-n3cnnn3)c(OC)c2)c(=O)c2ccc(C)nc21` gave Mcl1-Noxa inh 58.0*, Mcl1 Bid PPI 48.5 and Mcl-1 Bim block 2.0.
Screening O=C(CCN1C(=O)/C(=C/c2ccc3c(c2)OCO3)SC1=S)NNC(=O)c1cccnc1 returned GLD-1 RNA inh -2.0, MCL1 BIM primary -8.8, Mcl1-Noxa inh 34.5, Mcl1 Bid PPI 52.6*, Mcl-1 Bim block -21.0 and BCLXL inh -5.0.
For CCOC(=O)N1CCN(S(=O)(=O)c2ccc(Cl)cc2)CC1 the results were GLD-1 RNA inh 2.4, MCL1 BIM primary -2.3 and BCLXL inh -0.6.
Screening Cc1ccc2nc(N3CCC(C(=O)O)CC3)nc(-c3ccccc3)c2c1 returned GLD-1 RNA inh 0.1, MCL1 BIM primary 5.0, Mcl1-Noxa inh 7.3, Mcl1 Bid PPI 5.7, Mcl-1 Bim block -1.0 and BCLXL inh 9.1.
For Nn1c(SCC(=O)Nc2cc(S(=O)(=O)N3CCOCC3)ccc2Cl)nnc1-c1cccnc1 the results were GLD-1 RNA inh 2.6, MCL1 BIM primary -5.2, Mcl1-Noxa inh 38.1, Mcl1 Bid PPI -20.3, Mcl-1 Bim block 0.0 and BCLXL inh -13.3.
For CCN1CCN(CNC(=O)c2cnccn2)CC1 the results were GLD-1 RNA inh 2.8, MCL1 BIM primary 2.3, Mcl1-Noxa inh 7.8, Mcl1 Bid PPI 0.5, Mcl-1 Bim block -3.0 and BCLXL inh -4.4.
Cc1ccc(S(=O)(=O)NCc2ccccc2)cc1C(=O)N(C)Cc1ccccc1F was read as GLD-1 RNA inh 3.8, MCL1 BIM primary 12.1 and BCLXL inh 4.1.
Screening COc1cc(CN2CCC(C(=O)NC3CCCC3)CC2)cc(Br)c1O returned GLD-1 RNA inh 0.6, MCL1 BIM primary 6.9, Mcl1-Noxa inh 17.3, Mcl1 Bid PPI 50.7*, Mcl-1 Bim block 0.0 and BCLXL inh -5.6.
Screening CCOc1ccccc1OCC(=O)OCc1csc(CC(=O)Nc2ccccc2C)n1 returned GLD-1 RNA inh -3.4, MCL1 BIM primary -4.4 and BCLXL inh -3.6.
Screening Cn1c(COc2ccccc2Br)nc2ccccc21 returned GLD-1 RNA inh 4.7, MCL1 BIM primary 4.0 and BCLXL inh 6.5.
CN(C)CCN(Cc1ccc(Cl)cc1)c1ccccn1 was read as GLD-1 RNA inh 2.4, MCL1 BIM primary -3.1, Mcl1-Noxa inh 60.5*, Mcl1 Bid PPI 0.7, Mcl-1 Bim block -1.0 and BCLXL inh 4.3.
O=C(Nc1ccc(F)cc1F)c1cc(Cl)sc1Cl was read as GLD-1 RNA inh 2.8, MCL1 BIM primary 6.6 and BCLXL inh 3.1.
For COc1cc(CCC(=O)OCC(=O)Nc2ccc(F)c(F)c2)cc(OC)c1OC the results were GLD-1 RNA inh 4.1, MCL1 BIM primary -0.8 and BCLXL inh 1.3.
For C=C(C)C1CC=C(C)/C(=N/NC(=O)C2CC2c2ccccc2)C1 (stereo unspecified) the results were GLD-1 RNA inh -1.7, MCL1 BIM primary 4.2, Mcl1-Noxa inh 0.2, Mcl1 Bid PPI -2.4, Mcl-1 Bim block -3.0 and BCLXL inh 4.5.
